Source: PubChem
This is a sample that favours compounds with a hit; in the whole collection about 7.8% have one here.
Vaccinia Venus: inhibitors of vaccinia virus (Venus reporter); 0.46% of 330,000 active; Potency, µM (top dose mostly 36.5 µM), inactives show at the top dose activity change, negative = inhibition, most hits filed as inhibitors; Vaccinia virus Venus reporter expression, fluorescence; calls by dose curve; tested in A549 cells; further: potency means the concentration at half of the fitted maximal effect; on the % scale 0 is the no-effect control and ±100 the full control effect; nearly all actives have a fitted effect of over 30% in size
VACV mCherry inh: inhibitors of vaccinia virus infection (mCherry reporter signal). Vaccinia virus mCherry reporter infection, fluorescence. Potency, µM (series often up to 36.5 µM), inactives show at the highest dose activity change, negative = inhibition, usual class: inhibitors. 0.63% of 310,000 active. AID 720579; calls by dose curve; tested in A549 cells; further: potency means the concentration at half of the fitted maximal effect; on the % scale 0 is the no-effect control and ±100 the full control effect; nearly all actives have a fitted effect of over 35% in size
Lassa entry inh: inhibitors of Lassa virus binding or cell entry | Lassa virus pseudotype entry inhibition, cell reporter | Potency, µM (top dose mostly 37.9 µM), inactives show at the top dose activity change, negative = inhibition, usual class: inhibitors | 1.2% of 300,000 active; calls by dose curve; tested in HEK293 cells; further: potency means the concentration at half of the fitted maximal effect; on the % scale 0 is the no-effect control and ±100 the full control effect; nearly all actives have a fitted effect of over 50% in size
HCV inh: blocks hepatitis C virus; Huh7.5.1 HCVcc-Cre infection, luciferase reporter, 44 h; 3.4% of 340,000 active; Potency, µM (series often up to 41.8 µM), for the others: at the highest dose activity change, negative = inhibition, usual class: inhibitors; further: potency means the concentration at half of the fitted maximal effect; on the % scale 0 is the no-effect control and ±100 the full control effect
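Luciferase read-out (15 sec integration) after a 15 min room-temperature substrate step quantifies HCVcc-Cre infection. Cells, 1,000 per well, had compound added 4 h post-plating, then virus at ~0.5 moi, and were cultured 44 h.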
MARV entry inh: inhibitors of Marburg virus binding or cell entry. Potency, µM (series often up to 37.8 µM), for inactives: at the highest dose activity change, negative = inhibition, most hits filed as inhibitors. Marburg virus pseudotyped entry inhibition, cell reporter. 1.8% of 300,000 active; calls by dose curve; tested in HEK293 cells; further: potency means the concentration at half of the fitted maximal effect; on the % scale 0 is the no-effect control and ±100 the full control effect
HCMV antiviral: inhibitors of human cytomegalovirus; 4.5% of 410,000 active; activity change, negative = inhibition, % at 57.5 µM; AID 1259415; HFF cells, HCMV-luciferase reporter, 72 h; active compounds read low; in the data active means activity change below about -60%; inconclusive means no clear call, values can overlap the other calls; inactive means above about -39%; further: on the % scale 0 is the no-effect control and ±100 the full control effect
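After 16 h attachment at 37C, HFF cells received test compound and HCMV-luciferase (1 PFU/cell); reporter luminescence read 72 h later, data normalized against buffer-only and known inhibitor Salinomycin.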
HCV confirm: HCV inhibition, cherry-pick confirmation; HCVcc-Cre infectious virus cell assay, luciferase, inhibition; shares compounds with HCV inh; 78% of 640 active; AID 720575; Potency, µM (highest dose often 41.8 µM), without a hit: at the highest dose activity, negative = inhibition, hits mostly inhibitors; further: potency means the concentration at half of the fitted maximal effect; nearly all actives have a fitted effect of over 80% in size
HCV cytotox: counter-screen for HCV inhibitors: host cell cytotoxicity; shares compounds with HCV inh; HCV host cell line cytotoxicity counterscreen; Potency, µM (doses to about 41.8 µM), for inactives: top-dose activity change, negative = cytotoxicity, most hits filed as inhibitors; 22% of 640 active; AID 720576;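 further: potency means the concentration at half of the fitted maximal effect; 44 h compound exposure; on the % scale 0 is the no-effect control and ±100 the full control effect; nearly all actives have a fitted effect of over 55% in size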
The depositor's hits bear a star; i = inactive; ? = inconclusive; / = no result given; [ ] = dose if it differs, or a comment. Unless noted, the call rests on the fitted dose curve; in most records, active means well fitted curve in the direction sought with a large enough effect; inconclusive means small, poorly fitted or top-dose-only effect, or another doubt; inactive means no such curve, though single readings can be large; an effect the other way counts as inactive or inconclusive.

SMILES | Vaccinia Venus | VACV mCherry inh | Lassa entry inh | HCV inh | MARV entry inh | HCMV antiviral | HCV confirm | HCV cytotox
O=C1CCN(Cc2cccn2-c2ccccn2)CCN1Cc1ccccc1C(F)(F)F | 11% | -14% | / | / | / | / | / | /
COc1ccc(Cl)cc1NC(=O)C(OC)c1ccccc1 (stereo not given) | -7% | -10% | -25% | 6.3µM* | ? | -12 | 20µM* | 26%
CC(C)Oc1ccccc1/C=N/NC(=O)c1ccc(F)cc1 | -9% | -13% | ? | 7.9µM* | ? | 14 | ? | -10%
CCCCNC1=CC(=O)C(NCCCC)=CC1=O | -6% | ? | -22%[46.1 µM] | -7% | ? | 41 | / | /
OCC1(CCc2ccccc2)CCN(Cc2cc(Cl)ccc2O)CC1 | -8% | -7% | 0% | 3% | 3%[14.2 µM] | -28 | / | /
COc1cc(C)ccc1N(CCCN1C(=O)c2cccc3cccc(c23)C1=O)C(=O)c1cccs1 | -21% | -27% | ? | 5.6µM* | ? | ? | 13µM* | 36%
CN=c1sc2c(n1C)C(=O)c1ccccc1C2=O | 4µM* | 2.8µM* | ? | ? | ? | -31 | 31µM* | 28µM*
O=C(N/N=C\c1cccc(Cl)c1)c1n[nH]c2c1CCCC2 | ? | -1% | ? | -1% | ? | 81 | / | /
CCCCOc1ccccc1NC(=O)Cn1c(-c2cncs2)nc2ccccc21 | -10% | -1% | -2%[46.1 µM] | / | -3%[46.1 µM] | -7 | / | /
CCCc1nn2c(=O)cc(COC(=O)C3CCCCC3)nc2s1 | 1% | -14% | 6%[46.1 µM] | / | / | 23 | / | /
O=c1c2cc3c(cc2nc2sc(Nc4ccc(F)c(Cl)c4)nn12)OCO3 | -2% | -3% | ? | / | 22%[46.1 µM] | 23 | / | /
CNc1ccc(Br)cc(C(=O)/C=C/c2cc(OC)ccc2OC)c1=O | / | / | ? | 5µM* | ? | -102* | ? | -27%
COc1ccc(OC)c(NC(=O)C2=C(C)C(=O)OC23CCCCCC3)c1 | -4% | -11% | 6%[46.1 µM] | / | / | -19 | / | /
CC(C)n1c(N2CCN(CC(=O)NCc3cccs3)CC2)nc2ccccc21 | / | / | 10% | -26% | ? | -14 | / | /
CC(Cc1cccs1)NC(=S)Nc1ccc(Cl)c(Cl)c1 (stereo not given) | -17% | -5% | -10% | 10% | -6% | ? | / | /
O=C(CCCCCNC(=O)N1CCn2c1nc1ccccc12)N[C@@H](C(=O)O)c1ccccc1 | 0% | 1% | / | -3% | / | -4 | / | /
C=CCNC(=S)N/N=C/c1ccc(C(F)(F)F)cc1 | / | / | / | 8.9µM* | / | -86* | 8.9µM* | 13µM*
C=C(C)COc1ccc(-c2nc(N)ncc2Oc2ccccc2OCC)c(O)c1 | ? | / | ? | 4.5µM* | ? | 25 | 25µM* | 35%
CC(C)CCn1c(=O)c2sccc2n2c(CCCC(=O)NC(C)c3ccccc3)nnc12 (stereo not given) | -11% | -19% | 2%[46.1 µM] | / | / | -33 | / | /
Cc1cc(C)cc(N=c2c([N+](=O)[O-])nn(-c3ccc(Cl)cc3)n2O)c1 | -4% | -24% | -21% | ? | -25% | 23 | 16µM* | 22%
CCN(CC)CCNC(=O)c1cnn(-c2nccc(-c3cc4ccccc4o3)n2)c1C | -4% | -14% | / | / | / | / | / | /
CC(=O)c1ccc(N2CCN(C(=O)c3ccc(Cn4c(=O)[nH]c5ccccc5c4=O)cc3)CC2)cc1 | -13% | -17% | -2%[46.1 µM] | / | / | 14 | / | /
O=C1S/C(=C/c2ccc(N3CCOCC3)o2)C(=O)N1Cc1c(F)cccc1Cl | / | / | 7% | ? | ? | -11 | 13µM* | 11%
CCN1C(=O)N(S(=O)(=O)c2ccc(C)cc2)C(c2ccccc2)C(C(=O)OC)=C1C (stereo not given) | / | / | / | / | 17%[14.2 µM] | / | / | /
COc1cc(CCCN2C(=S)NC[C@@H]2Cc2ccccc2)cc(OC)c1OC | -18% | -7% | / | ? | / | 12 | / | /
